KLF5 inhibitor: inhibitors of KLF5 expression; DLD-1 KLF5 promoter-luciferase reporter, luminescence; inhibition, % at 5 µM; 290,000 tested, 0.23% active;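 active = inhibition above a per-plate limit of that plate's mean compound inhibition plus 3 SD, cut at about 60% in these data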;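 also: higher means less KLF5 promoter-driven luciferase light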
IEC-6 cytotox: IEC-6 cytotoxicity, counter-screen for KLF5 inhibitors. inhibition, % at 5 µM. luminescence viability. AID 1825. 290,000 tested, 0.78% active; in the data active = inhibition above about 22%
APP 5UTR inh: APP translation inhibition. SH-SY5Y APP 5'UTR-luciferase reporter, luminescence. inhibition, % at 2 µM. 190,000 tested, 0.82% active;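 active = inhibition above a set limit, derived from the sample mean plus 3 SD, cut at about 45% in these data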
aSyn 5UTR inh: MLPCN primary screen, SNCA 5' untranslated region; alpha-synuclein 5'UTR reporter, inhibitor activity; inhibition, % (tested at 7.5 µM); 300,000 tested, 0.82% active; AID 1813; in the data active = inhibition above about 60%;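 also: H4 neuroglioblastoma cells stably carrying SNCA 5'UTR luciferase fusion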
BaF3 tox: counter-screen for JAK2V617F inhibitors: parental Ba/F3 viability inhibitors; inhibition, % at 5.6 µM; 220,000 tested, 1.1% active; CellTiter-Glo ATP luminescence; AID 1486;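 active = inhibition above a per-campaign cutoff, the mean inhibition of all tested compounds plus 3 SD, cut at about 27% in these data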
Ba/F3 V617F tox: lowers viability of Ba/F3 cells expressing EpoR and JAK2V617F; ATP luminescence; inhibition, % at 5.6 µM; 220,000 tested, 1.1% active;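 active = inhibition above the campaign mean plus 3 SD over all tested compounds, cut at about 24% in these data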;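 also: cytokine-independent growth of Ba/F3 cells driven by EpoR plus mutant JAK2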
BaF3 parental 2: parental Ba/F3 viability inhibition for JAK2V617F counter-screen. shares compounds with Ba/F3 V617F tox. CellTiter-Glo luminescence; cells kept alive by added IL-3. inhibition, % at 5.6 µM. 580 tested, 31% active. AID 1520;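 active = cell growth inhibition above the hit limit set in the earlier mutant JAK2 cell screen, cut at about 27% in these data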
JAK2V617F confrm: confirmation: loss of viability in JAK2V617F-dependent Ba/F3 cells; Ba/F3 EpoR-JAK2V617F viability, CellTiter-Glo luminescence; 580 tested, 66% active; shares compounds with Ba/F3 V617F tox; inhibition, % at 5.6 µM; AID 1521;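 active = mean inhibition above the hit cutoff derived in the earlier primary screen, cut at about 25% in these data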;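 also: higher means lower luminescence from reduced cell ATP and viability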
A number is an active result; 0 = inactive; - = no result given. Most compounds without a hit are left out; they make up all but 2.2% or so of the library.

SMILES	KLF5 inhibitor	IEC-6 cytotox	APP 5UTR inh	aSyn 5UTR inh	BaF3 tox	Ba/F3 V617F tox	BaF3 parental 2	JAK2V617F confrm
Cc1ccccc1NC(=O)NC1(C(=O)NCc2ccco2)CCCCC1	0	0	-	0	-	-	-	-
CC(C)(C)c1ccc(CSc2nnc(-c3ccccn3)n2Cc2ccco2)cc1	0	0	0	0	0	0	-	-
O=C(COC(=O)/C=C/c1ccccc1)Nc1cc(C(F)(F)F)ccc1N1CCOCC1	0	0	0	0	0	0	-	-
CCc1ccc(C(C(=O)NCc2ccc(F)cc2)N(C(=O)c2csnn2)C2CC2)cc1 (stereo unspecified)	0	0	-	0	-	-	-	-
Cc1ccc(/C=N/NC(=O)C(=O)N/N=C/c2ccc(C)o2)o1	0	0	0	0	0	45	0	0
Cc1sc2cc3c(c(C(=O)c4ccccc4)[n+]2c1C)-c1cccc2cccc-3c12	0	0	0	0	88	100	-	-
COc1ccc(N(C)S(=O)(=O)c2cccc(C(=O)Nc3ccc(-n4cnnn4)cc3)c2)cc1	0	0	0	0	0	40	0	26
CCCn1c(CN(C)Cc2ccccc2)nc2c1c(=O)n(C)c(=O)n2C	0	0	0	0	0	35	0	58
Cc1nn2c(-c3ccccc3)ccnc2c1Br	0	0	-	0	-	-	-	-
C#CCSc1nsc(SCC#C)c1C#N	0	0	0	0	0	45	0	72
CN(C(=O)c1ccc2c(c1)OCO2)C1(C)CCS(=O)(=O)C1 (stereo unspecified)	-	-	-	0	-	-	-	-
O=C(NCc1cccc(C(F)(F)F)c1)N1CCN(S(=O)(=O)c2ccccc2F)CC1	0	0	-	0	-	-	-	-
Cc1c(Br)c(O)c(Br)c(O)c1/C=N/n1c(-c2ccccc2)n[nH]c1=S	0	0	-	62	-	-	-	-
COC(=O)/C=C/c1ccc2c(c1)OCO2	0	0	0	0	0	0	-	-
Cc1ccccc1N1CCN(Cc2c[nH]c3ccccc23)CC1	0	0	0	0	0	35.1	0	28.9
CCOC(=O)c1c(NC(=O)C(C)N2CCN(C(=O)c3ccco3)CC2)sc2c1CCCC2 (stereo unspecified)	0	0	0	0	0	28	0	0
CCOc1ccc(C(=O)NCc2ccccc2)cc1Br	0	0	0	0	0	0	-	-
O=C(CCl)N=c1sccn1Cc1ccccc1Cl	0	100	-	0	0	99	0	99
O=C1C(Nc2ccccc2)=C/C(=N/S(=O)(=O)c2cccs2)c2ccccc21	0	0	0	0	0	46.0	93.1	96.3
S=C(Nc1ccc(Cl)cc1)N1CCCCC1	0	0	0	0	0	0	-	-
O=C(NNC(=S)Nc1ccccc1C(F)(F)F)C1CC1	0	0	-	0	0	0	-	-
Nc1nn(-c2ccccc2)c(N)c1N=Nc1ccccc1F	0	24	0	0	0	36	36	69
CCC(C)N1C(=O)S/C(=C/c2ccc3c(c2)n(C)c(=O)n3C)C1=O (stereo unspecified)	0	0	0	0	0	67	0	0
Oc1ccccc1OCCOc1ccccc1OCCOc1ccccc1O	0	0	0	0	0	26	0	71
O=C(CCl)Nc1cccc(S(=O)(=O)NC2=NCCC2)c1	0	0	-	0	0	0	-	-
SMILES	KLF5 inhibitor	IEC-6 cytotox	APP 5UTR inh	aSyn 5UTR inh	BaF3 tox	Ba/F3 V617F tox	BaF3 parental 2	JAK2V617F confrm
CC(C)(C)c1cc(NC(=O)CCl)n(-c2ccccc2)n1	0	0	-	0	0	30	0	81
CCOc1cc(S(=O)(=O)n2ccc(C)n2)ccc1Br	0	0	0	0	0	30.3	0	0
O=C(O)c1ccccc1-n1c2ccccc2c2ccccc21	0	0	-	0	0	0	-	-
Cc1cccc(NC(=O)c2cnn3ccccc23)c1C	0	0	-	0	0	28	0	25
O=c1oc2ccccc2c2c1ncn2CCN1CCOCC1	0	0	0	0	0	61	0	0
Cc1nc(C(C)NC(=O)CCc2nnc(CCCc3ccccc3)o2)c(C)s1 (stereo unspecified)	0	0	0	0	0	0	-	-
COCCOC(=O)C1=C(C)N(c2ccccc2)C(=O)NC1c1cccc([N+](=O)[O-])c1 (stereo unspecified)	0	0	0	0	0	34	0	0
CCOc1ccc(N2C(=O)CC(Sc3nnnn3-c3ccccc3)C2=O)cc1 (stereo unspecified)	0	0	0	0	0	33	0	0
